D2 antag: antagonizes the human D2 dopamine receptor | P14416 | HEK293 TREx D2 cells, calcium flux, dopamine EC80 | inhibition, % at 10 µM | 340,000 compounds, 2% hits; in the data active = inhibition above about 30%; inactive = below that, where a call was filed; note: 0% is about no effect
Target sequence (P14416 whole entry, looked up): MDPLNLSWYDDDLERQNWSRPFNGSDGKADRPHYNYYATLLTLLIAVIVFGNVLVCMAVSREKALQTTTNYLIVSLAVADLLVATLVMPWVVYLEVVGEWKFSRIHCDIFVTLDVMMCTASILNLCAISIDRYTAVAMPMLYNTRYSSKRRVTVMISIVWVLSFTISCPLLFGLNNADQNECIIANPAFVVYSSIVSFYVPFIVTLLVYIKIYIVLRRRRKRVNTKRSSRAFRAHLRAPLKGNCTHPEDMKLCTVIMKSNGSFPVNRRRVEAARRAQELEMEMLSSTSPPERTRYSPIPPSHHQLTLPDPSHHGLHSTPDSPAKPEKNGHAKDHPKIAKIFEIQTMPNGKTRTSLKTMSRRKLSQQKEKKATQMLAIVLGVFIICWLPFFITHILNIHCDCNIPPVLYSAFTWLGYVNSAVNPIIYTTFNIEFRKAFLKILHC
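Overnight-induced (tetracycline, 30 C) HEK293 T-REx cells carrying force-coupled D2 receive a no-wash calcium dye, then compound, then EC80 dopamine at 180 s; signals are read kinetically throughout.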
D2 PAM-1: potentiates the human D2 dopamine receptor allosterically | 360,000 compounds, 0.23% hits | AID 624464 | potentiation, % (test concentration not listed) | DiscoveRx D2 beta-arrestin cells, luminescence, 90 min; 100% = 57 uM dopamine signal | P14416; in the data active = potentiation above about 50%; inconclusive = mostly about 30% to 49%
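PathHunter D2 cells, attached overnight at 37 deg C, received compound in DMSO plus dopamine at EC20 (50 nM final) for 90 min at 37 deg C. Beta-arrestin recruitment was read as luminescence after 1 h with detection reagent at ambient temperature.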
D2 ag-1: human D2 receptor agonism in beta-arrestin assay. DiscoveRx PathHunter D2 beta-arrestin, luminescence, 90 min; 100% = 57 uM dopamine signal. activation, % (concentration not given with the values). 360,000 compounds, 0.084% hits; in the data active = activation above about 40%; inconclusive = between about 15% and that limit
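Agonist mode: compounds alone added to overnight-plated D2 PathHunter cells for 90 min at 37 C, with 57 uM final dopamine (EC100) defining full response. Beta-arrestin recruitment detected by chemiluminescent reagent, read after 1 h at ambient temperature.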
D2 ag-2: D2 dopamine receptor (human) agonism; P14416; HEK293 T-REx D2 cells, calcium flux agonist mode; activation, % at 2 µM; 340,000 compounds, 0.53% hits; AID 485358;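 active = activation over 3 SD above normal in the single-dose calcium agonist read, cut at about 30% in these data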; note: 0% is about no effect
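Tetracycline-induced HEK293 T-REx cells with force-coupled D2 receptor, plated overnight at 30 C, loaded with no-wash calcium dye. After a 10 s baseline, compound was pin-added and calcium flux read kinetically for 180 s; calcium rises flagged agonists.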
D2 PAM-2: D2 dopamine receptor (human) potentiation; P14416; HEK293 T-REx D2, calcium flux, EC20 dopamine potentiation; potentiation, % at 10 µM; 340,000 compounds, 0.34% hits;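 active = potentiation over 3 SD above the plate norm, cut at about 30% in these data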; note: 0% is about no effect
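Primary screen. Calcium kinetics in induced HEK293 T-REx D2 cells: compound pre-addition 180 s, EC20 dopamine, 180 s more.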
D3 arrestin ag: D3 receptor agonism confirmed, beta-arrestin readout | Potency, µM (doses to about 76.9 µM), for inactives: at the top dose activation, most hits filed as activators | shares compounds with D2 ag-2 | AID 720506 | 2,300 compounds, 4% hits | DiscoveRx D3 beta-arrestin cells, luminescence, 90 min;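 note: potency is the fitted concentration of half-maximal effect; 100% = dopamine control response; nearly all actives have a fitted effect of over 70% in size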
D2 ag-3: D2 receptor agonism, beta-arrestin counterscreen | shares compounds with D2 ag-2 | DiscoveRx PathHunter D2 beta-arrestin, luminescence, 90 min; response scale: percent relative to full dopamine signal | Potency, µM (series often up to 76.9 µM), without a hit: top-dose activation, hits mostly activators | 2,300 compounds, 5.9% hits | AID 720507; note: potency is the fitted concentration of half-maximal effect; % of control where 0% means no effect; nearly all actives have a fitted effect of over 70% in size
Active calls of the source: *; u = inconclusive; x = no result shown. Only some compounds are listed: those with a hit (about 2.4% of all), similar ones and a draw of the others. Unless noted, calls come from the whole dose curve; as a rule, active = well fitted activation curve with a large enough effect; inconclusive = small, poorly fitted or top-dose-only effect; inactive = flat fitted curve, though single readings scatter.

SMILES	D2 antag	D2 PAM-1	D2 ag-1	D2 ag-2	D2 PAM-2	D3 arrestin ag	D2 ag-3
Cc1cc(=O)[nH]c(N2CCN(Cc3ccccc3)CC2)n1	-16	0	6	40*	-14	-12%	9%
N/C(=N\OC(=O)N1c2ccccc2Sc2ccccc21)c1ccccc1	-2	5	5	-1	2	x	x
CCN(CC)C(=O)c1cc(S(=O)(=O)N2CCCCC2)c[nH]1	33*	-5	2	1	-12	x	x
CCc1ccccc1NC(=O)CCn1cccn1	x	x	x	0	5	x	x
CN(C)c1ccc(/C=N/N2CCN(c3ccccn3)CC2)cc1	16	21	u	45*	-23	8%	13%
CC(c1ccccc1)n1c(-c2cccs2)nc2c(c(=O)c3ccccc3n2C)c1=O (configuration not stated)	9	-9	-2	2	20	-10%	-5%
CCNC(=O)c1ccc2nc(CCc3ccccc3)oc2c1	x	x	x	0	7	x	x
COc1ccc(CC(=O)Nc2ccc(S(=O)(=O)NC(C)C)cc2)cc1	x	-4	3	x	x	22%	11%
CCN1C=CC2=C(C#N)C(N)C(C#N)(C#N)C(c3ccccc3C(F)(F)F)C2C1 (configuration not stated)	14	-13	-8	3	14	-1%	-3%
CN(CCOC(=O)c1cccc(Br)c1)C(C)(C)C	31*	-12	-4	71*	-18	-1%	-5%
Nc1nc(C(=O)N2CCOCC2)nn1C(=O)c1ccc(Cl)cc1	23	0	0	0	6	-12%	-10%
COc1ccccc1N1CCN(Cc2ccco2)CC1	-11	-6	1	4	-16	x	x
C/C(=N\NC(=O)c1ccc(-c2ccccc2)cc1)C1C(=O)c2ccccc2C1=O	84*	1	4	32*	-14	2%	-1%
O=C(Nc1ccccc1Cl)c1cc[n+](Cc2ccc([N+](=O)[O-])cc2)cc1	-9	-12	-2	0	5	x	x
Cc1cc(C(=O)Nc2ccc(N3CCOCC3)cc2)c2ccccc2n1	-1	4	0	1	12	x	x
CC(=O)c1c(C)[nH]c(C(=O)OCC(=O)Nc2nnc(-c3ccccc3)o2)c1C	35*	2	5	0	-2	2%	-2%
COCCn1c(=S)[nH]c2cc(C(=O)NC(C)C)ccc2c1=O	2	13	-2	0	20	x	x
Cc1cccc(OCCCC(=O)NNC(=O)CCN2CCN(c3ccccc3)CC2)c1	9	-33	-1	59*	-24	u	29%
CCCNC(=O)C(Cc1ccc(I)cc1)NC(=O)c1ccc(C#N)cc1 (configuration not stated)	-2	-4	-3	0	-3	-8%	-2%
O=C(O)CCc1ccc(-c2cccs2)n1CCC(=O)O	-1	10	-4	1	8	x	x
COc1ccc(-c2nnc(SCC(=O)NC3CCCC3)nc2-c2ccc(OC)c(OC)c2)cc1OC	x	x	x	0	7	x	x
O=C(COc1ccc(Cl)cc1)NNC(=O)c1cccnc1	8	-2	-4	0	1	-12%	-3%
CN(c1ccccc1)S(=O)(=O)c1cccc(NC(=O)CC(C)(C)C)c1	-6	-9	0	-1	4	x	x
Cc1ccccc1-c1noc(-c2ccc(N3CCC(C)CC3)c([N+](=O)[O-])c2)n1	x	x	x	1	-1	x	x
CCN(CC)C(=O)c1ccc2c(c1)N(Cc1c(F)cccc1Cl)C(=O)c1ccccc1S2	x	x	x	1	-8	x	x
SMILES	D2 antag	D2 PAM-1	D2 ag-1	D2 ag-2	D2 PAM-2	D3 arrestin ag	D2 ag-3
O=C(CN1CCN(C(=O)c2ccco2)CC1)Nc1ccc(Cl)c(S(=O)(=O)N2CCOCC2)c1	-1	7	-5	45*	-16	u	11%
O=C(O)CC1Sc2ccccc2NC1=O (configuration not stated)	6	-19	-6	51*	-28	-7%	-2%
Cc1ccc(-n2nc(C(=O)N3CCCCC3)c(=O)n(C)c2=O)cc1	x	x	x	1	-5	x	x
OC(c1cc(-c2ccc(C(F)(F)F)cc2)nc(C(F)(F)F)c1)C1CCCCN1 (configuration not stated)	-6	-43	u	10	-3	u	u
COc1ccccc1COC(=O)c1ccc(S(=O)(=O)N2CCOCC2)cc1	12	5	-1	1	1	x	x
CCOc1ccc(S(=O)(=O)NCCC2=CCCCC2)c2ccccc12	17	-10	1	2	-19	-3%	4%
O=S(=O)(c1ccc(OCC(O)CN2CCC(Cc3ccccc3)CC2)cc1)N1CCOCC1 (configuration not stated)	27	-16	7	63*	-23	-4%	20%
COc1cccc(OC)c1OCC(O)CN1CCN(c2ccc(F)cc2)CC1 (configuration not stated)	73*	-25	4	56*	-31	-10%	5%
CCS(=O)(=O)N1CCN(Cc2c[nH]c3ccccc23)CC1	-35	-2	1	3	-19	x	x
C[C@H](CO)N1C[C@H](C)[C@@H](CN(C)C)Oc2c(NC(=O)CCC(F)(F)F)cccc2C1=O	x	-2	-3	x	x	x	x
CCOC(=O)c1sc(NC(=O)CSCc2c(C)noc2C)nc1C	-7	-3	10	-1	1	-5%	-4%
O=S(=O)(c1ccc(Cl)cc1)N1CCc2ccccc21	1	-1	-6	1	11	x	x
Cc1ccccc1NS(=O)(=O)c1cc2c(cc1C)NC(=O)CO2	11	0	-2	6	14	x	x
O=C(CCN1CCN(c2ccccc2)CC1)NNC(=O)c1cccc2ccccc12	85*	-18	u	74*	-16	u	18%
COCCCn1c(SCc2nnc(-c3ccccc3)o2)nc2sc3c(c2c1=O)CCC3	-3	1	-1	1	33*	x	x
COc1ccc(CNCCNC(=O)c2cccs2)cc1OC	39*	-12	-1	60*	-19	-3%	-4%

Compound activity deposited in PubChem BioAssay by National Center for Advancing Translational Sciences (NCATS).
